HTT aggregate: inhibitors of mutant huntingtin aggregate formation in PC12 cells | Potency, µM (series often up to 46.1 µM), hits mostly inhibitors | PC12 HttQ103-GFP aggregates, Acumen cytometry, 40 h | 220,000 compounds, 1.1% hits; also: nearly all actives have a fitted effect of over 60% in size
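Huntingtin Q103 exon 1–GFP aggregates in induced PC12 cells (100 nM tebufenozide) were quantified by cytometry from lysates, with compounds dosed in titration.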
PNC inhibitor: perinucleolar compartment assembly inhibition; PC3M PTB-GFP, PNC prevalence imaging, 16 h; stronger effect = lower value; activity change (PNC), negative = inhibition, % at 10 µM; 140,000 compounds, 3.1% hits; AID 2417;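 active = readout at or below -70, meaning at least 70% loss of cells showing the perinucleolar compartment, a nuclear body marking cancer cells; inconclusive = readout between -30 and a set limit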
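Compounds are pinned in duplicate onto adhered PC3M cells stably expressing GFP-tagged PTB and incubated 16 h at 37 C. Cells are then fixed, nuclei stained with Hoechst, and PNC-positive cells counted.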
HTT cytoprotect: protects HTT-Q103 PC12 cells, measured by ATP; 230,000 compounds, 0.14% hits; Potency, µM (series often up to 56.4 µM), actives largely listed as activators; PC12 HTT-Q103 induced, cytoprotection, ATP luminescence, 40 h; also: nearly all actives have a fitted effect of over 45% in size
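Stable PC12 Q103-GFP cells in serum-supplemented, phenol red-free DMEM; induction by tebufenozide at 100 nM final; compound dose series; cell viability quantified luminescently from ATP.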
A number is an active result; 0 = inactive; ? = inconclusive; - = no result shown; [ ] = another dose, or the depositor's remark. The entries come from a sample that favours hits as a whole. Unless noted, calls follow the shape of the dose curve; as a rule, active = well fitted curve in the direction sought with a large enough effect; inconclusive = small, poorly fitted or top-dose-only effect, or another doubt; inactive = no such curve, though single readings can be large; an effect the other way counts as inactive or inconclusive.

SMILES	HTT aggregate	PNC inhibitor	HTT cytoprotect
CC(C)c1cc2c(cc1S(=O)(=O)O)[C@@]1(C)CCC[C@@](C)(C(=O)O)[C@@H]1CC2	0	-	0
O=C(COc1ccc2ccccc2c1)N1CCN(C(=O)c2ccco2)CC1	0	-	0
Cc1occc1C(=O)NC(C)c1ccc2c(c1)OCO2 (centres undefined)	0	?	0[10 µM]
CNS(=O)(=O)c1cccc(C(=O)Nc2cccnc2)c1	0	0	0
COc1ccc2nc(Sc3c([N+](=O)[O-])nc(C)n3Cc3ccccc3)[nH]c2c1	-	0	13µM
O=C(NCc1cccnc1)C(=O)Nc1ccc2c(c1)OCO2	0	-	0[10 µM]
CC1(C)CC(CC(=O)O)(c2ccc(Cl)cc2)CCO1 (centres undefined)	0	0	0
COCCOC(=O)C1=C(C)Nc2cc(=O)[nH]c(=O)n2C1c1cccc([N+](=O)[O-])c1 (centres undefined)	0	-109.0	-
O=C(Nc1ccccc1C(=O)N1CCCC1)c1cccc(S(=O)(=O)N2CCCCCC2)c1	0	0	0
NNC(=O)c1ccc(Cn2cc(Cl)cn2)cc1	0	0	-
COC(=O)C1(O)CC(CC(C)C)=NN1C(=O)c1ccccc1 (centres undefined)	0	-124	0[10 µM]
COc1ccc(Oc2c(C)oc3cc(OC(=O)N4CCOCC4)ccc3c2=O)cc1	0	?	0
Cc1c(C(=O)OCCOC(C)C)[nH]c2c1C(=O)CC(c1ccco1)C2 (centres undefined)	0	-91	0[10 µM]
COc1ccccc1CN1CC(C(=O)N2CCN(c3ccc(F)cc3)CC2)CC1=O (centres undefined)	0	-99	0[10 µM]
CC(=O)Nc1nc(-c2ccccc2)ns1	0	-100.0	0[10 µM]
Cc1ccc2nc(NC(=O)C3CCCN(S(=O)(=O)c4cccc5nonc45)C3)sc2c1 (centres undefined)	0[9.22 µM]	-	0[10 µM]
CCCNC(=O)Cn1c(=O)/c(=C\c2ccc(-c3cccc([N+](=O)[O-])c3)o2)s/c1=C\C(=O)C(C)(C)C	0	?	0[10 µM]
CCOC(=O)N1CCC(NC(=O)c2ccc3c(c2)N(C)CCS3)CC1	0	0	0[10 µM]
Cc1ccc(NC(=O)NC2CCCCC2)cc1Cl	?	?	0
COc1ccc(N2CCN(C(=S)Nc3cccc(C)c3)CC2)cc1	0	0	0
CCn1c(C)nc2cc(C(=O)N=Nc3c(O)[nH]c4ccccc34)ccc21	0	-93	0[10 µM]
O=C(Cc1cccs1)N/N=C/c1ccccc1	0[9.22 µM]	-	0[10 µM]
CN(C)S(=O)(=O)c1ccc(N2CCN(S(=O)(=O)c3ccc(F)cc3)CC2)c(Cl)c1	10µM	0	0[10 µM]
CC(=O)Nc1c(O)[nH]c2ccccc12	0	-98.0	0[10 µM]
CCOC(=O)c1ccc(NC(=O)c2cn(CCC#N)nc2-c2ccc3c(c2)OCCO3)cc1	0	?	0[10 µM]
SMILES	HTT aggregate	PNC inhibitor	HTT cytoprotect
O=C(OCc1nnc(-c2ccc(Cl)cc2)o1)c1ccncc1	0	0	0
CCCCc1ccc(-c2csc(/C(C#N)=C\c3ccc(C)o3)n2)cc1	0	0	0
S=C(NCc1ccccc1)NC1CCCCC1	0[9.22 µM]	-	0[10 µM]
NS(=O)(=O)c1ccc(NCc2cnc3ccccc3c2)cc1	-	-	0[10 µM]
CCOC(=O)c1cc2sccc2n1CC(=O)N1CCCc2ccccc21	0	0	0
CCCCCCCCCCCCCCCC[n+]1cccc(C(=O)N(CC)CC)c1	?	?	0[10 µM]
Cc1ccc(S(=O)(=O)c2c(N)n(Cc3ccco3)c3nc4ccccc4nc23)cc1C	13µM	0	0
CCN(C1CCS(=O)(=O)C1)S(=O)(=O)c1cccs1 (centres undefined)	0	-106.5	0[0.074 µM]
C/C(Cn1cnc([N+](=O)[O-])n1)=N\NC(=O)c1ccc(F)cc1	0	0	0[10 µM]
CCOC(=O)C(C)(C)n1nnc(-c2ccc([N+](=O)[O-])cc2)n1	0[9.22 µM]	-	0[10 µM]
CCOC(=O)C1(CCOC)CCN(Cc2ccccc2-c2ccco2)CC1	0	-	0
COC(=O)N/N=C/c1c[nH]c2ccccc12	0	0	0[10 µM]
C=CCSc1nnc(NC(=O)CSc2nc(CCC)cc(=O)[nH]2)s1	11µM	0	0[10 µM]
O=C(Nc1ccccc1C(=O)N1CCOCC1)c1cccc(S(=O)(=O)N2CCCC2)c1	0	-89.5	0
CC1CN(Cc2csc(-c3ccc(Cl)cc3)n2)CC(C)O1 (centres undefined)	0	-	0
COC(=O)c1cn(C)c2ccc(S(=O)(=O)N3CCCC3)cc2c1=O	0	-108.5	0
COC(=O)c1[nH]c2c(c1C)C(=O)CC(c1cccs1)C2 (centres undefined)	?	-85	0
Cc1c(C(=O)Nc2ccc3c(c2)CCC3)cccc1[N+](=O)[O-]	0	-114	-
Cc1cc(C(=O)Nc2nnc(-c3ccccc3)s2)no1	0	-98	0
O=C(NC1CCCCC1)C(c1cccs1)N(C(=O)c1ccccn1)c1ccccc1 (centres undefined)	0	?	0[10 µM]

Screens: PubChem BioAssay, National Center for Advancing Translational Sciences (NCATS)
